Screens from PubChem.
Methyltransferases: Primary Screen for Target Class Profiling of Small Molecule Inhibitors of Methyltransferases; 25,000 tested, 3.9% active; calls only at 40 µM; purified enzyme, MTase-Glo SAH luminescence; stronger effect = lower value; AID 1745853, 2022; call rule not given here
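Each enzyme was assayed with SAM and its substrate. SAH formation detected by MTase-Glo luminescence; single-point 40 uM screen[…].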
Calls only; – = inactive; + = active, no number; ! = not active in a repeat. Shown is part of a subset that was picked to be rich in hits.

SMILES	Methyltransferases
Nc1nc2ccc(Cl)cc2c2nc(-c3ccco3)nn12	–
COc1ccc(OC)c(CCN2C(=O)c3cc4occc4n3CC2(C)C(=O)NC2CCCCCC2)c1 (centres undefined)	–
COc1ccc(N(C)c2nc(C)nc3ccccc23)cc1	–
CC1(C)CC[C@]2(C(=O)OC3OC(CO)C(O)C(O)C3O)CC[C@]3(C)C(=CCC4[C@@]5(C)C[C@@H](O)[C@H](OC6OC(C(=O)O)C(O)C(O)C6O)C(C)(C)C5CC[C@]43C)[C@@H]2C1 (some centres undefined)	–
CCN(CC)CCN(Cc1ccc(-c2ccc(C(F)(F)F)cc2)cc1)C(=O)Cn1c(SCc2ccc(F)cc2)nc(=O)c2c1CCC2	+
CC1CCCC(NC(=O)C2(C)Cn3c(ccc3-c3ccco3)C(=O)N2Cc2ccc(F)cc2)C1C (centres undefined)	–
CC1CCN(c2cc(NC(=O)c3ccccc3)ncn2)CC1	–
O=C(CCn1ccc2cc(S(=O)(=O)N3CCCCC3)ccc21)N1CCCC1	–
c1cc(OCCCN2CCCCC2)ccc1CN1CCCCC1	+
COc1ccccc1CNC(=O)C1c2c(n(C)c3ccccc23)SCC(=O)N1c1ccc2c(c1)OCO2 (centres undefined)	–
NC(=O)c1cccc2[nH]c(-c3ccc([C@H]4CCCN4)cc3F)nc12	+
CCC(C)N1CCN(C(=O)Cn2c(=O)oc3cc(S(=O)(=O)NCc4ccccc4)ccc32)CC1 (centres undefined)	–
COCCNC(=O)c1cc2n(n1)CC(C)(C(=O)NC1CCCCC1)N(C)C2=O (centres undefined)	–
COc1cccc(NC(=O)CCc2nnc3n(Cc4ccc(C)cc4)c(=O)c4ccccc4n23)c1	–
Cc1cccc(-c2[nH]c(CNc3ccccc3F)nc2-c2ccc3ncnn3c2)n1	–
CCCn1c(=O)c2ccc(C(=O)NCC(C)C)cc2n2c(SCC(=O)Nc3cc(C)cc(C)c3)nnc12	–
O=C1Cc2c([nH]c3ccc(Br)cc23)-c2ncccc2N1	+
CC(C)(C)Sc1c(CC(C)(C)C(=O)O)n(Cc2ccc(Cl)cc2)c2ccc(OCc3ccc4ccccc4n3)cc12	+
Cc1ccc(Cn2c(=O)c3ccc(C(=O)NCC(C)C)cc3n3c(=O)n(CC(=O)NC(C)C)nc23)cc1	–
CCc1ccc(CN2C(=O)c3nc4ccccc4n3CC2(C)C(=O)NCc2ccccc2)cc1 (centres undefined)	–
Cn1c(=O)c2ccc(C(=O)NC3CCCCC3)cc2n2c(SCc3ccccc3F)nnc12	–
O=C(/C=C/c1ccc(O)cc1)OC[C@H]1O[C@@H](O/C(=C\c2ccccc2)C(=O)O)[C@H](O)[C@@H](O)[C@@H]1O	–
COc1cc2c(cc1-c1c(C)noc1C)ncc1[nH]c(=O)n([C@H](C)c3ccccn3)c12	+!
O=C(c1ccc(Nc2nccc(-c3cc4ccccc4s3)n2)cc1)N1CCC(N2CCCC2)CC1	+
COc1cccc(-c2ccc(C(=O)N3CCC(NC(=O)N(C)C)CC3)cc2)c1	–
SMILES	Methyltransferases
C=CC(=O)N1CCC[C@@H](n2nc(-c3cccc(C(=O)Nc4ccc(C(C)C)c(C)c4)c3)c3c(N)ncnc32)C1	–
CCCCCCCC/C=C\CCCCCCCC(=O)NCCc1ccc(O)c(O)c1	–
O=C(Cn1ccc2cc(S(=O)(=O)N3CCCCC3)ccc21)N1CCN(c2ccccn2)CC1	–
Fc1ccc2[nH]ccc2c1-c1nc(N2CCOCC2)c2sc(CN3CCN(CC4CC4)CC3)cc2n1	+
CC1=C(C(=O)OCc2ccccc2)C(c2ccc(-c3ccccc3)cc2)NC(=O)N1CCCCCC(=O)O (centres undefined)	+
Cc1oc(C(O)c2ccccc2)nc1C(=O)Nc1ccc(C(=O)Nc2ccccc2)cc1 (centres undefined)	–
O=c1c2ccccc2n2c(=O)n(Cc3c(F)cccc3Cl)nc2n1Cc1ccccc1	–
COc1cc(C2Oc3c(OC)cc(CCCO[C@@H]4O[C@H](CO)[C@@H](O)[C@H](O)[C@H]4O)cc3C2CO)ccc1O (some centres undefined)	+
O=C(Nc1ccccc1)c1cc([N+](=O)[O-])ccc1Cl	–
CCN(CC)c1ccc(N2C(=O)c3ccc(-c4ccco4)n3CC2(C)C(=O)NCc2ccccc2)c(C)c1 (centres undefined)	–
C=CCn1c(=O)c2ccc(C(=O)NC(C)C)cc2n2c(=O)n(CC(=O)NC(C)CC)nc12 (centres undefined)	–
CCN(CC)CCCNC(=O)CCc1nnc2n(Cc3ccc(Cl)cc3)c(=O)c3ccccc3n12	+
COCCOC(=O)C1=C(C)NC(C)=C(C(=O)OC(C)C)C1c1cccc([N+](=O)[O-])c1 (centres undefined)	–
CC(C)OCCCn1c(=O)c2ccccc2n2c(SCc3ccccc3Cl)nnc12	–
CC(C)Cn1c(=O)c2ccc(Cl)cc2n2c(SCC(=O)Nc3ccc4c(c3)OCO4)nnc12	–
CCCCN(CC)CCCN1C(=O)c2cc3occc3n2CC1(C)C(=O)NC1CCCCCC1 (centres undefined)	–
CCc1ccccc1NC(=O)c1ncn2c1C(=O)N(C1CC1)C(C)(C(=O)NC1CCCC1)C2 (centres undefined)	–
O=c1c2ccccc2n2c(SCc3ccccc3)nnc2n1Cc1ccccc1	–
CC(CNc1nc2c(S(=O)(=O)c3ccccc3)nnn2c2ccccc12)c1ccccc1 (centres undefined)	–
Cc1ccc(NC(=O)CSc2nnc3n(CC(C)C)c(=O)c4ccc(Cl)cc4n23)c(Cl)c1	–
CCCn1c(=O)c2ccccc2n2c(SCC(=O)NCc3ccccc3Cl)nnc12	–
Cc1ccc(Cn2c(=O)c3ccccc3n3c(CCC(=O)N4CCN(c5ccccn5)CC4)nnc23)cc1	–
CC1CCN(S(=O)(=O)c2ccc3c(ccn3CC(=O)NC3CCCC3)c2)CC1	–
COc1ccc(CN2C(=O)c3cc4sccc4n3CC2(C(=O)NC2CCCCCCC2)c2ccccc2)cc1 (centres undefined)	–
CN(C)c1nc(NC2CCC(NCCc3ccc(Br)cc3OC(F)(F)F)CC2)nc2ccccc12 (centres undefined)	+
SMILES	Methyltransferases
COc1cccc(Cn2nc3n(CCc4ccccc4)c(=O)c4ccccc4n3c2=O)c1	–
COc1ccc(OC)c2c1cc1n2CC(C)(C(=O)NC2CCCC2)N(Cc2ccc(F)cc2)C1=O (centres undefined)	–
CC(C(=O)NCc1ccccc1)n1ccc2cc(S(=O)(=O)N3CCCCC3)ccc21 (centres undefined)	–
CCC(C)NC(=O)c1ccc2c(=O)n(C)c3nnc(SCC(=O)Nc4cccc(Cl)c4)n3c2c1 (centres undefined)	–
CCOC(=O)C1=C(C)NC(C)=C(C(=O)OC)C1c1cccc([N+](=O)[O-])c1 (centres undefined)	–
Cc1nc(N2CCCC2)nc(N2CCC3(CC2)OCCCC3O)c1C (centres undefined)	–
CC1(C(=O)NC2CCCC2)Cn2c(cc3ccccc32)C(=O)N1Cc1ccccc1 (centres undefined)	–
CN1C(=O)c2cc(C(=O)NC3CCCC3)nn2CC1(C)C(=O)NC1CCCCCC1 (centres undefined)	–
